Assays:
Experiment in all cases: PBM binding z-score (relative to random genomic background probes); higher = stronger binding; sequences stand for … in GC…GCGATTGACAGCGTAGAATGAAGG
[1] = test system: FXR:RXRa (NR concentration 270 nM, RXRa partner concentration 90 nM)
How it was run: (§1)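 Binding buffer was PBS pH 7.4 with 2% milk, 0.02% Triton X-100, 1 mM DTT, 0.2 mg/mL BSA and 0.4 mg/ml salmon testes DNA. In it, ligand-free nuclear receptor dimers were incubated 1 h on custom Agilent 4×180K protein-binding microarrays carrying double-stranded probes. Antibodies against each partner (one per run) detected binding, and z-scores were calculated against random background probes after regression normalization of scanned fluorescence.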

[2] = test system: LXRa:RXRa (NR concentration 270 nM, RXRa partner concentration 90 nM)
How it was run: as §1

[3] = test system: LXRa homodimer (NR concentration 270 nM)
How it was run: as §1

[4] = test system: LXRb:RXRa (NR concentration 270 nM, RXRa partner concentration 90 nM)
How it was run: as §1

[5] = test system: LXRb homodimer (NR concentration 270 nM)
How it was run: as §1

[6] = test system: PPARa:RXRa (NR concentration 270 nM, RXRa partner concentration 90 nM)
How it was run: as §1

[7] = test system: PPARg:RXRa (NR concentration 180 nM, RXRa partner concentration 90 nM)
How it was run: as §1

[8] = test system: PPARg:RXRa 270nM:90nM, anti-RXR (NR concentration 270 nM, RXRa partner concentration 90 nM)
How it was run: as §1

[9] = test system: PPARg:RXRa 30nM:10nM, anti-RXR (NR concentration 30 nM, RXRa partner concentration 10 nM)
How it was run: as §1

[10] = test system: PPARg:RXRa 90nM:30nM, anti-RXR (NR concentration 90 nM, RXRa partner concentration 30 nM)
How it was run: as §1

[11] = test system: PPARg:RXRa DBDmut IVT, anti-RXR (DBD mutation: RXRa K156A/R161A, NR concentration 270 nM, RXRa partner concentration 90 nM)
How it was run: as §1

[12] = test system: PPARg:RXRa IVT, anti-PPARg (NR concentration 270 nM, RXRa partner concentration 90 nM)
How it was run: as §1

[13] = test system: PPARg DBDmut:RXRa IVT, anti-PPARg (DBD mutation: PPARg1 K132A/R137A, NR concentration 270 nM, RXRa partner concentration 90 nM)
How it was run: as §1

[14] = test system: PPARg DBDmut IVT, anti-PPARg (DBD mutation: PPARg1 K132A/R137A, NR concentration 270 nM)
How it was run: as §1

[15] = test system: PPARg homodimer (NR concentration 180 nM)
How it was run: as §1

[16] = test system: PXR:RXRa (NR concentration 270 nM, RXRa partner concentration 90 nM)
How it was run: as §1

[17] = test system: PXR homodimer (NR concentration 270 nM)
How it was run: as §1

[18] = test system: RARa:RXR (NR concentration 270 nM, RXRa partner concentration 90 nM)
How it was run: as §1

[19] = test system: RARa homodimer (NR concentration 270 nM)
How it was run: as §1

[20] = test system: RARb:RXRa (NR concentration 270 nM, RXRa partner concentration 90 nM)
How it was run: as §1

Row | Sequence | PBM binding z-score [1] | PBM binding z-score [2] | PBM binding z-score [3] | PBM binding z-score [4] | PBM binding z-score [5] | PBM binding z-score [6] | PBM binding z-score [7] | PBM binding z-score [8] | PBM binding z-score [9] | PBM binding z-score [10] | PBM binding z-score [11] | PBM binding z-score [12] | PBM binding z-score [13] | PBM binding z-score [14] | PBM binding z-score [15] | PBM binding z-score [16] | PBM binding z-score [17] | PBM binding z-score [18] | PBM binding z-score [19] | PBM binding z-score [20]
1 | TCTAGCAGGCTAGAGGGTCACTCAAGAGGTACGG | 1.01 | 0.938 | -0.529 | 0.868 | -1.08 | 2.4 | 1.05 | 2 | 1.9 | 1.98 | 0.497 | 0.41 | -0.174 | -0.574 | 0.731 | 1.48 | -0.354 | 2.02 | -0.017 | 1.93
2 | TAGCCTAGGTCAGATCGGGCCCGTATACGCTATA | 1.58 | 1.2 | -0.271 | 0.916 | -0.19 | 1.67 | 0.67 | 0.657 | -0.472 | 0.0407 | 0.295 | 1.06 | -0.496 | -0.614 | -0.129 | 0.189 | -0.808 | 1.16 | -0.649 | 3.02
3 | ATATGTAGGTTAAGGGGCATTCAGGTTGGTTCGC | 1.42 | 2 | 1.15 | 2.75 | 1.48 | 5.25 | 9.21 | 8.26 | 8.39 | 9.63 | 7.2 | 7.11 | 2.3 | 1.88 | 2.29 | 2.12 | 1.83 | 1.92 | 1.47 | 1.78
4 | AATACAGGGTCACTAGGCCAGAGAAGGTACGAAT | 5.79 | 5.03 | 1.01 | 3.99 | 0.795 | 5.85 | 7.78 | 6.43 | 3.11 | 5.35 | 4.07 | 5.68 | 1.28 | 1.34 | 1.96 | 3.02 | 0.776 | 3.74 | 0.823 | 4.2
5 | AGTCAAAGTTCAGGACGAGGTAGCGTAAAGCACG | 3.74 | 3.36 | 1.03 | 1.58 | -0.21 | 3.13 | 4.27 | 4.86 | 1.87 | 3.74 | -0.637 | 1.36 | -0.194 | -0.537 | 1.46 | 2.36 | 0.831 | 2.26 | 0.252 | 4.31
6 | GTACCTAGGTGAATAGGTCGTTGATGAGTAGGCG | 0.327 | 0.577 | -0.19 | 0.185 | -0.886 | 1.93 | 1.83 | 2.16 | 0.782 | 1.89 | 2.96 | 3.55 | -0.531 | -0.303 | 0.221 | 0.327 | -0.195 | 1.03 | 0.134 | 1.15
7 | CGTCAAAGTTCAACTAGGGTAACGTAAAGCACGC | 7.53 | 6.47 | 4.77 | 4.43 | 2.39 | 5.32 | 5.78 | 5.97 | 2.98 | 5.07 | 1.68 | 3.83 | 0.643 | 0.081 | 3.72 | 5.46 | 6.56 | 4.56 | 1.44 | 5.37
8 | TAGCCTAGGTCATTGGGCCAGTATTGTACGCATC | 4.48 | 3.6 | 0.903 | 2.28 | 0.642 | 3.66 | 3.19 | 3.33 | 1.04 | 2.35 | 2.88 | 3.82 | 0.545 | -0.273 | 1.88 | 1.57 | -0.247 | 2.41 | -0.7 | 3.58
9 | GATACAGGGTCAAGGCCAGAGTTCGCGTATTGAT | 6.64 | 4.34 | 0.289 | 3.72 | -0.198 | 5.66 | 5.99 | 5.93 | 2.4 | 4.93 | 2.6 | 3.98 | 0.606 | -0.0978 | 2.3 | 5.07 | 1.99 | 5.07 | 1.32 | 4.49
10 | AGAACGAGGGCAATGAGTTAATAGCACGGGTGGC | 0.223 | 0.22 | -0.363 | -0.11 | -0.589 | 1.34 | 1.56 | 1.23 | -0.12 | 0.528 | 3.29 | 2.59 | 0.242 | 0.395 | 0.0728 | 1.43 | 2.98 | 0.239 | -0.224 | 2.04
11 | CCTGCTAGGTCAATGGTCAGCTGAAGCAGCTCGC | 3.06 | 2.17 | -0.221 | 1.45 | -0.203 | 3.22 | 4.4 | 5.35 | 2.69 | 4.92 | 4.48 | 4.13 | 0.258 | -0.168 | 1.14 | 0.872 | -0.578 | 1.71 | -0.46 | 3.85
12 | ATCGAAAGGTCGACGAGGTGACTATACACCGTTT | 4.76 | 3.44 | 0.283 | 3.17 | 0.252 | 4.53 | 3.26 | 3.2 | 1.22 | 2.33 | 1.03 | 2.4 | 1.08 | 0.608 | 1.89 | 3.44 | 0.829 | 3.99 | 0.449 | 4.01
13 | TCTCGGAGGACACGAAGGTAAGAGCTTTCCAGAG | 0.0947 | -0.361 | -0.534 | -0.695 | -1.37 | -0.0207 | -0.0725 | 0.91 | 2.21 | 1.39 | 1.18 | -0.283 | -1.16 | -1.1 | -1.58 | -0.316 | -1.01 | -0.153 | -0.725 | 1.25
14 | AGTCAAAGCTCAGGACGAGGTAACGTAAAGCACG | -0.244 | -0.551 | -0.393 | -0.561 | -0.87 | -0.301 | 0.722 | -0.305 | -0.133 | -0.117 | -0.71 | -0.0403 | -0.126 | -0.455 | 0.053 | -0.435 | -0.405 | 0.159 | -0.547 | -0.0865
